# The list is not random: actives were taken first. Their share in the collection is about 4.2%.
# TIM10 inh – inhibits growth of TIM10 yeast strain | S. cerevisiae TIM10 strain growth, BacTiter-Glo luminescence, 24 h | inhibition, % at 10 µM | 330,000 compounds, 1.4% hits;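 active means inhibition of 40% or more at the single tested concentration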;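 further: wild-type TIM10 isogenic control strain grown at permissive 25 °C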
# V-ATPase pHluor – yeast V-ATPase proton transport regulation by pHLuorin; S. cerevisiae, pHLuorin cytosolic pH fluorescence; response, % at 10 µM; 350,000 compounds, 0.37% hits; in the data active means response mostly above about 7.3%, no sharp cut-off; inactive means mostly below about 5.4%; further: actives read high
# tim23-1 inh – inhibits growth of tim23-1 mutant yeast | S. cerevisiae tim23-1 growth, BacTiter-Glo luminescence, 24 h | inhibition, % at 20 µM | 330,000 compounds, 1.3% hits | AID 463212;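 active means growth inhibition of the mutant yeast at or above 50%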;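 further: temperature-sensitive mutant grown at 25 °C; plate controls were DMSO-treated mutant yeast for no effect and medium wells lacking yeast for full effect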
# NALP3 yeast inh – inhibitors of NALP3 inflammasome in yeast; Yeast reconstituted NLRP3/ASC/caspase-1, beta-gal luminescence, 24 h; inhibition, % at 10 µM; 330,000 compounds, 0.39% hits;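 active means inhibition of 50% or more; inactive means inhibition below 50%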;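 further: plate controls were induced DMSO wells for no effect and uninduced yeast grown without galactose for full effect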
# tim10-1 inh – growth inhibitors of tim10-1 mutant yeast | AID 463190 | S. cerevisiae tim10-1 ts strain growth, BacTiter-Glo, 24 h | 330,000 compounds, 2.2% hits | inhibition, % at 20 µM;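 active means inhibition of at least 40%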;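 further: mutant grown at 25 °C; 0% = DMSO wells with yeast and 100% = wells holding no yeast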
# NALP1 inh – NALP1 inhibition | S. cerevisiae NALP1/ASC/caspase-1 growth, X-gal OD620, 72 h | inhibition, % at 10 µM | 280,000 compounds, 0.61% hits | AID 2071; in the data active means inhibition mostly above about 24%, no sharp cut-off; inactive means mostly below about 32%
# tim10-1 confirm – confirmation of tim10-1 mutant yeast growth inhibitors; shares compounds with tim10-1 inh; S. cerevisiae tim10-1 ts strain growth, BacTiter-Glo, 24 h; inhibition, % at 20 µM; 7,400 compounds, 56% hits; AID 463213;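 active means inhibition of yeast growth at or above a set limit in either of two repeat tests at 20 µM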;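 further: tim10-1 mutant grown at permissive 25 °C to find synthetic lethal compounds; 0% = DMSO yeast wells and 100% = medium wells without yeast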
# Numbers without * were called inactive; / = no result shown.
SMILES,TIM10 inh,V-ATPase pHluor,tim23-1 inh,NALP3 yeast inh,tim10-1 inh,NALP1 inh,tim10-1 confirm
COc1c(S(=O)(=O)N2CCN(C)CC2)ccc(Cl)c1Cl,-1.5,-4.7,2.4,13.8,11.5,18.1,/
OC(COc1ccccc1)Cn1c2ccccc2c2ccccc21 (stereo unspecified),31.1,1.1,26.5,22.2,41.6*,21.9,51.5*
COc1cccc(C(NC(C)=O)c2ccc3cccnc3c2O)c1 (stereo unspecified),-38.9,-2.2,43.0,32.8,1.4,8.0,/
O=C(c1ccc(-c2nnc(-c3ccccc3)o2)cc1)N1CCCCCC1,10.9,2.3,6.3,16.2,44.9*,-11.8,33.2*
CC(NC(=O)c1ccc([N+](=O)[O-])cc1Cl)C1CC2CCC1C2 (stereo unspecified),-6.6,0.3,23.0,24.5,0.6,37.0,/
O=C(NCc1ccco1)c1cccn2c(=O)c3sccc3nc12,21.5,8.0,15.7,2.7,40.1*,/,18.9
C[C@@H](NC(=O)[C@@H]1Cc2ccccc2CN1)C(=O)NCc1ccco1,-12.3,-0.1,1.7,7.7,16.1,12.7,/
[O-][n+]1cccc2c(Br)cc(Br)c(O)c21,39.8,-1.6,40.3,28.1,49.0*,-11.8,22.7
C/C(=N\NC(=O)c1ccc(CSc2nncn2C)cc1)c1ccc2ccccc2c1,-5.4,/,-7.2,9.9,4.4,17.8,/
CC(C)(C)C(=O)N1CCN(C(c2ccccc2)c2ccccc2)CC1,21.9,-2.5,36.7,11.1,25.5,4.5,/
COc1ccc(C2CC(O)(c3ccccc3)Oc3cc(OC)cc(OC)c32)cc1 (stereo unspecified),10.9,2.6,8.3,15.2,22.1,/,/
COc1ccc(-c2cn3cccnc3n2)cc1NC(=O)C(C)Oc1ccccc1 (stereo unspecified),1.1,1.4,48.8,13.6,45.9*,7.4,6.8
O=C(c1cc(F)ccc1F)N1CCC(N2CCC(C(=O)N3CCCC3)CC2)CC1,18.6,-0.2,-2.9,14.8,-11.2,30.0,/
C/C(=N\NS(=O)(=O)c1ccc(C(C)(C)C)cc1)c1ccccc1,29.2,1.4,48.9,-12.3,42.4*,20.1,42.6*
CC(OC(=O)C1CCN(S(=O)(=O)c2ccc3c(c2)OCCO3)CC1)C(=O)N(C)c1ccccc1 (stereo unspecified),15.6,-5.0,27.2,5.9,19.2,/,/
COc1ccccc1C(=O)Nc1ccccc1SC(=O)c1ccccc1OC,39.0,-3.0,42.1,29.6,42.5*,21.7,36.9*
CCN=C1SC(CC(=O)Nc2sc3c(c2C#N)CCCC3)C(=O)N1CC (stereo unspecified),11.0,0.2,1.1,12.0,9.4,1.3,/
O=C(Nc1ccccc1N1CCN(C(=O)c2ccccc2)CC1)c1ccccc1Cl,1.8,0.8,8.2,-9.7,8.2,/,/
COC(=O)c1cn(C(=O)c2ccc(OC)cc2)c2ccccc12,12.3,-1.2,42.5,25.2,42.1*,19.8,17.6
COc1ccccc1-c1cc(C(=O)N2CCN(c3ccccc3OC)CC2)no1,36.8,-2.2,40.5,10.8,48.4*,-4.8,32.5*
COc1ccc(Cl)cc1-c1nc(SCC(=O)N(C)C)n[nH]1,-18.2,-0.4,24.1,-9.0,6.4,6.0,/
O=C(O)C1C2C=CC(C2)C1C(=O)OCC1CCCO1 (stereo unspecified),13.9,-2.5,12.2,5.9,3.2,8.9,/
Fc1cccc(F)c1CSc1nc2ccccc2[nH]1,35.1,2.8,32.4,26.0,42.6*,7.9,30.0
COc1ccc(NC(=O)COC(=O)Cc2c(F)cccc2Cl)cc1,4.4,-1.6,18.2,14.4,43.5*,7.2,24.2
CC1(C)CC(=O)C2=C(C1)Oc1ncn3nc(-c4cccnc4)nc3c1C2c1ccccc1 (stereo unspecified),/,/,/,/,/,2.3,/
SMILES,TIM10 inh,V-ATPase pHluor,tim23-1 inh,NALP3 yeast inh,tim10-1 inh,NALP1 inh,tim10-1 confirm
COc1ccc(N2CCN(C(=O)COC(=O)CCOc3ccccc3C)CC2)cc1,26.8,-3.5,18.0,17.2,42.6*,/,19.1
Cc1oc2c(C)c3oc(=O)c4c(c3cc2c1C)CCCC4,26.7,-1.9,36.3,10.4,54.4*,-4.4,54.5*
O=C(c1cc2cc(F)ccc2[nH]1)N1CCN(c2cccc(Cl)c2)CC1,15.1,0.2,11.9,10.3,10.2,13.3,/
Fc1ccccc1NC(=S)NCCc1ccccc1,14.7,1.3,18.3,24.7,33.3,6.4,/
COCCn1c(SCC(=O)NNC(=O)c2ccc(OC)c(OC)c2)nc2ccccc2c1=O,1.5,-3.4,9.3,12.4,0.6,-7.6,/
COc1ccc(-c2ccc3sc4ccccc4c(=O)c3c2)cn1,-4.7,-6.9,15.7,12.4,-0.4,/,/
COC(=O)c1ccc(/C=C/c2ccc3cccc(OC(C)=O)c3n2)cc1,20.4,27.3*,19.4,16.8,40.0,12.1,24.1
C/C(=N\Nc1c(Cl)c(Cl)nc(C(=O)O)c1Cl)c1ccc(O)cc1,-1.0,-3.6,8.7,17.9,11.3,-19.5,/
O=C(Nc1ccc(F)cc1F)N1CCC(c2nc3ccccc3o2)CC1,1.0,-2.9,10.3,15.6,0.6,3.3,/
N/C(=N\OC(=O)CCC1CCCCC1)c1cccnc1,16.6,-2.7,26.6,-8.1,46.2*,6.4,37.8*
O=C1NCCN1c1ccc(CN2CCN(C3CCCCC3)C(CCO)C2)cc1 (stereo unspecified),-14.8,-3.4,9.7,1.7,19.6,-6.2,/
O=S(=O)(c1cccc(NC(=S)N2CCN(c3ccccc3)CC2)c1)C(F)F,18.0,1.6,20.0,11.9,33.2,5.7,/
Cc1cc(=O)[nH]c(N=N/C(=N/Nc2ccc(O)cc2)c2ccccc2)n1,13.1,-1.0,42.3,31.2,49.7*,12.1,38.1*
Cc1ccccc1C(=O)NC(=S)Nc1ccc(S(=O)(=O)N2CCN(C)CC2)cc1,2.1,0.7,1.3,2.1,11.8,16.1,/
Nc1cc(N)nc(SCC(=O)NCC(=O)Nc2ccc(F)c(F)c2F)n1,-3.0,-1.3,2.6,13.2,-17.7,/,/
CC(C)(C)NC(=O)c1ccc(Sc2ccccc2)c([N+](=O)[O-])c1,15.7,1.1,27.1,25.5,42.2*,30.9,20.4
Cc1ccc(Oc2nc3c(c(=O)n(C)c(=O)n3C)n2C)cc1C,-3.0,-2.1,16.9,18.2,7.8,2.6,/
CSc1nsc(/C=C/Nc2ccc(F)cc2F)c1C#N,27.9,-6.0,32.0,-9.1,46.5*,5.2,40.6*
CCOc1ccc2nc(SC3CC(=O)N(c4ccc(OC)cc4OC)C3=O)sc2c1 (stereo unspecified),36.1,16.6,34.5,20.4,44.0*,9.1,43.0*
Cc1cc(N2CCCCC2)n2ncc(-c3ccccc3)c2n1,-10.2,-4.4,32.4,35.9,37.9,31.9,/
Cc1[nH][nH]c(=O)c1C(c1c(C)[nH][nH]c1=O)c1cn(Cc2cccc3ccccc23)c2ccccc12,10.5,10.0,49.4,11.0,48.2*,18.9,33.3*

# Screening results: PubChem BioAssay, several laboratories
